39 compounds from PubChem BioAssay (EPA / NIEHS) can be followed below.

By AC50 is commonly meant the concentration giving half of the maximal activity seen.

Some compounds were tested as several samples or in several runs, with calls that do not always agree. The source made the active and inactive calls. Rule for the calls: active = hit-call score of the fitted dose curve at least 0.9, where 1 is the maximum; inactive = score below 0.9.

Chain of Nuclear respiratory factor 1 (Homo sapiens) (Q16656 whole entry, looked up): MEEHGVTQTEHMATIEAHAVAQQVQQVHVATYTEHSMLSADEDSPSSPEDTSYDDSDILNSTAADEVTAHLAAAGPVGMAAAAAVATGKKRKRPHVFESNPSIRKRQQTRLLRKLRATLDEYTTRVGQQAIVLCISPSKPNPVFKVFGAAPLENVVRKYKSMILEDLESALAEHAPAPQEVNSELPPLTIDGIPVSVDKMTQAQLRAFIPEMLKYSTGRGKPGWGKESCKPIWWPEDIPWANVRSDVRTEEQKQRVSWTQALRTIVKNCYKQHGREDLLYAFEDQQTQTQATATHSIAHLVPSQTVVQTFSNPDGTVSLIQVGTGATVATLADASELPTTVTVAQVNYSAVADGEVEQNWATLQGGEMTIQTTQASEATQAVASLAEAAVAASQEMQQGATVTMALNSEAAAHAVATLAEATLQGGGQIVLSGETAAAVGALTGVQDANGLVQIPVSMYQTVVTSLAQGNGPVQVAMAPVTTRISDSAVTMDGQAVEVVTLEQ

The assay concerns the target Nuclear respiratory factor 1 (Homo sapiens) (UniProt Q16656). Kind of assay: ATG_NRF1_CIS: Attagene CIS-FACTORIAL HepG2 Assay for human Nuclear Respiratory Factor 1 (NRF1) Orphan Gene (AID 2282987). To be noted: HepG2 NRF1 cis-element reporter, Attagene multiplex; actives raise or lower the signal. The procedure:
ATG_CIS is a cell-based, multiplexed-readout assay that uses HepG2, a human liver cell line, with measurements taken at 24 hours after chemical dosing in a 24-well plate.ATG_NRF1_CIS is one of 52 assay component(s) measured or calculated from the ATG_CIS assay. It is designed to make measurements of mRNA induction, a form of inducible reporter, as detected with fluorescence intensity signals by Reverse transcription polymerase chain reaction (RT-PCR) and Capillary electrophoresis technology.Data from the assay component ATG_NRF1_CIS was analyzed into 1 assay endpoint. This assay endpoint, ATG_NRF1_CIS, was analyzed with bidirectional fitting relative to DMSO as the negative control and baseline of activity. Using a type of inducible reporter, measures of mRNA for gain or loss-of-signal activity can be used to understand the reporter gene at the transcription factor-level as they relate to the gene NRF1. Furthermore, this assay endpoint can be referred to as a primary readout, because this assay has produced multiple assay endpoints where this one serves a reporter gene function. To generalize the intended target to other relatable targets, this assay endpoint is annotated to the dna binding intended target family, where the subfamily is nuclear respiratory factors.
Human liver HepG2 cells are transiently transfected with multiple reporter transcription units (MRTUs) in 6-well plates using FuGene 6 reagent (Roche; 3 ml FuGene/1 mg DNA). The MRTU constructs are regulated by a cis-regulating element (promoter). […] A major difference between the CIS and TRANS system is that in CIS activities of endogenous TFs are measured, whereas the TRANS assay evaluates changes in activities of exogenous, chimeric NR-Gal4 proteins. […] At the end of 24 hour incubation, total RNA was isolated using TriZol reagent (Invitrogen). The isolated RNA is then reverse-transcribed using oligo(dT) primer and Mo-MLV reverse transcriptase (Invitrogen) with DNAse I (Ambion) treatment for 30 min. The one-tenth of the produced cDNA was amplified by PCR using Taq DNA polymerase (Invitrogen) and two reporter sequence-specific primers. The PCR products were fluorescently labeled by primer extension with 6-arboxyfluorescein (6-FAM) 5'-labeled reporter sequence-specific primer (2 min at 95 C, 20 s at 68 C and 10 min at 72 C) and these products were digested with 5U of HpaI (New England Biolabs) for 2h at 37 C. The fragments were purified using Qiaquick PCR columns (Qiagen), analyzed on an ABI 3130xL genetic analyzer (Applied Biosystems) with peak positions identified by using a set of X-rhodamine (ROX)-labeled MapMarker1000 molecular weight standards (BioVentures). The raw capillary electrophoresis data was processed using Attagraph software (Attagene).
As for `OCCOc1ccccc1`, the outcome was inactive.
In the case of `O=S(=O)(O)C(F)(F)C(F)(F)C(F)(F)C(F)(F)C(F)(F)C(F)(F)C(F)(F)C(F)(F)F`, the AC50 is 111 µM (active) and the result was inactive.
As for `COc1nn(CSP(=S)(OC)OC)c(=O)s1`, the call was inactive.
Same read-out and setting: in the case of `CCCN(CCOc1c(Cl)cc(Cl)cc1Cl)C(=O)n1ccnc1` it was “inactive”; in that of `CC1(C)C(C=C(Cl)Cl)C1C(=O)OC(C#N)c1ccc(F)c(Oc2ccccc2)c1` (stereo not given), “inactive”; in that of `CNC(=O)/C=C(\C)OP(=O)(OC)OC`, “inactive”.
Still for that read-out and setting: the result for `CC(C)N(C(=O)COc1nnc(C(F)(F)F)s1)c1ccc(F)cc1` reads “inactive”; that for `COC(=O)c1ccccc1S(=O)(=O)NC(=O)Nc1nc(C)nc(OC)n1`, “inactive”; that for `CNC(=O)CSP(=S)(OC)OC`, “inactive”.
In the case of `CC(C)(C)C(O)/C(=C\c1ccc(Cl)cc1Cl)n1cncn1` (stereo not given), the compound was called inactive.
Same read-out and setting: in the case of `COP(=O)(OC)OC=C(Cl)Cl` it was “inactive”.
The same measure, in the same setting: the result for `O=C1c2ccccc2C(=O)N1SC(Cl)(Cl)Cl` reads “inactive”; that for `C[C@H]1[C@H](c2ccc(Cl)cc2)SC(=O)N1C(=O)NC1CCCCC1`, “inactive”; that for `COc1cc(OC)nc(NC(=O)NS(=O)(=O)c2cc(NC=O)ccc2C(=O)N(C)C)n1`, “inactive”.
On to `Oc1ccc(Cl)cc1Cc1ccccc1`, for which the outcome was inactive.
Same read-out and setting: in the case of `N#Cc1c(Cl)c(Cl)c(Cl)c(C#N)c1Cl` it was “inactive”; in that of `O=[N+]([O-])/N=C1\NCCN1Cc1ccc(Cl)nc1`, “inactive”; in that of `CCC(C)(NC(=O)c1cc(Cl)c(C)c(Cl)c1)C(=O)CCl` (stereo not given), “inactive”.
On the same count and under the same terms, in the case of `O=C(O)CCCOc1ccc(Cl)cc1Cl` it was “inactive”.
As to `CCCN(CCC)c1c([N+](=O)[O-])cc(C(F)(F)F)cc1[N+](=O)[O-]`, the result was inactive.
On the same count and under the same terms, the result for `Cc1[nH]c(=O)n(C(C)(C)C)c(=O)c1Cl` reads “inactive”.
Same read-out and setting: the result for `CNC(=O)Oc1ccccc1OC(C)C` reads “inactive”; that for `O=C(NC(=O)c1c(F)cccc1F)Nc1ccc(OC(F)(F)C(F)OC(F)(F)F)c(Cl)c1` (stereo not given), “inactive”; that for `COC(=O)c1ccccc1CS(=O)(=O)NC(=O)Nc1nc(OC)cc(OC)n1`, “inactive”.
Regarding `O=S1OCC2C(CO1)C1(Cl)C(Cl)=C(Cl)C2(Cl)C1(Cl)Cl` (stereo not given), the result was inactive.
The same measure, in the same setting: the result for `CC1(c2ccc(Oc3ccccc3)cc2)OC(=O)N(Nc2ccccc2)C1=O` (stereo not given) reads “inactive”; that for `O=C(O)C(F)(F)C(F)(F)C(F)(F)C(F)(F)C(F)(F)C(F)(F)C(F)(F)F`, “inactive”; that for `CNC(=O)Oc1cccc(N=CN(C)C)c1`, “inactive”.
For `N#CN`, the compound was classed as inactive.
On the same count and under the same terms, in the case of `CC[C@H](C)[C@H]1O[C@]2(C=C[C@@H]1C)C[C@@H]1C[C@@H](C/C=C(\C)[C@@H](O[C@H]3C[C@H](OC)[C@@H](O[C@H]4C[C@H](OC)[C@@H](O)[C@H](C)O4)[C@H](C)O3)[C@@H](C)/C=C/C=C3\CO[C@@H]4[C@H](O)C(C)=C[C@@H](C(=O)O1)[C@]34O)O2` (tested in a mixture with another compound) it was “inactive”.
For the compound `COP(=S)(OC)Oc1ccc([N+](=O)[O-])cc1`, the compound was called inactive.
The same measure, in the same setting: in the case of `ClC1C(Cl)C(Cl)C(Cl)C(Cl)C1Cl` (stereo not given) it was “inactive”.
Same read-out and setting: in the case of `[2H]C1([2H])[n+]2ccccc2-c2cccc[n+]2C1([2H])[2H]` it was “inactive”; in that of `CN1CSC(=S)N(C)C1`, “inactive”; in that of `CCC(C)Nc1c([N+](=O)[O-])cc(C(C)(C)C)cc1[N+](=O)[O-]` (stereo not given), “inactive”.
Consider `O=[N+]([O-])c1c(Cl)c(Cl)c(Cl)c(Cl)c1Cl`, for which the compound was classed as inactive.
Same read-out and setting: the result for `CCS(=O)(=O)c1cccnc1S(=O)(=O)NC(=O)Nc1nc(OC)cc(OC)n1` reads “inactive”.
The same measure, in the same setting: in the case of `CCOC1Oc2ccc(OS(C)(=O)=O)cc2C1(C)C` (stereo not given) it was “inactive”; in that of `CCOCN(C(=O)CCl)c1c(C)cccc1CC`, “inactive”.
